Results taken from PubChem BioAssay (NCI).
Compounds without any hit were thinned out: in the full panel of roughly 79,000, 15% have a hit. The source made the active and inactive calls. Cut-off read from the data, not from the text of the source: active = growth inhibition above about 70%; inactive = the rest.

Legend:
[1] = NCI Yeast Anticancer Drug Screen. Data for the rad52 strain (AID 147);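 note: 0% = growth of vehicle-treated control cultures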; details: S. cerevisiae rad52 mutant growth inhibition, hits give high values
Summary of the method: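 Read-out: growth inhibition versus vehicle-treated controls. Cells were a DNA repair-deficient yeast strain treated with compounds.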

[2] = NCI Yeast Anticancer Drug Screen. Data for the wt1 strain (AID 149);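 note: 0% = growth of vehicle-treated wt1 cultures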; details: S. cerevisiae wt1 strain (SPY 50644) growth inhibition, hits give high values
Summary of the method: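 Each compound is tested on wt1 yeast and the loss of growth versus vehicle gives the inhibition value.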

[3] = NCI Yeast Anticancer Drug Screen. Data for the mgt1 strain (AID 153); details: S. cerevisiae mgt1 mutant growth inhibition, hits give high values
Summary of the method: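 mgt1 yeast grown with test compound; read-out is growth inhibition versus vehicle-treated cultures.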

[4] = NCI Yeast Anticancer Drug Screen. Data for the rad50 strain (AID 155);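 note: 0% = growth of vehicle-only cultures of the same strain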; details: S. cerevisiae rad50 strain growth inhibition, hits give high values
Summary of the method: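 Vehicle-treated cultures provide the reference for the growth inhibition reported for compound-exposed, repair-deficient yeast.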

[5] = NCI Yeast Anticancer Drug Screen. Data for the mec2-1 strain (AID 157); details: S. cerevisiae mec2-1 strain, hits give high values
Summary of the method: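 Yeast mec2-1 mutant treated with compound. Readout: growth inhibition vs vehicle controls.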

[6] = NCI Yeast Anticancer Drug Screen. Data for the rad14 strain (AID 159);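 note: 0% = growth of vehicle-treated control cultures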; details: S. cerevisiae rad14 strain growth inhibition, hits give high values
Summary of the method: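 Inhibition of growth is reported for a repair-deficient yeast mutant following compound treatment, calculated relative to cultures that received vehicle.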

[7] = NCI Yeast Anticancer Drug Screen. Data for the sgs1 mgt1 strain (AID 161);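 note: 0% = growth of cultures given vehicle only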; details: S. cerevisiae sgs1 mgt1 strain, hits give high values
Summary of the method: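 Inhibition of yeast growth, normalised to vehicle-treated controls, is reported for a strain bearing genetic alterations in DNA damage repair.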

[8] = NCI Yeast Anticancer Drug Screen. Data for the cln2 rad14 strain (AID 165);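 note: 0% = growth equal to vehicle treated cultures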; details: S. cerevisiae cln2 rad14 strain, hits give high values
Summary of the method: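 cln2 rad14 yeast strain; compound exposure; growth inhibition read vs vehicle controls.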

[9] = NCI Yeast Anticancer Drug Screen. Data for the bub3 strain (AID 167); details: S. cerevisiae bub3 mutant strain, hits give high values
Summary of the method: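 Mutant yeast screening strain plus compound; vehicle-treated cultures serve as the 0% inhibition reference.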

[10] = NCI Yeast Anticancer Drug Screen. Data for the wt2 strain (AID 169); details: S. cerevisiae wt2 strain growth inhibition, hits give high values
Summary of the method: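 Read-out: growth inhibition versus vehicle-treated control cultures after compound exposure of the yeast strain.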

[11] = NCI Yeast Anticancer Drug Screen. Data for the mlh1 strain (AID 171);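 note: 0% = growth of vehicle-treated control cultures of the same strain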; details: S. cerevisiae mlh1 strain growth inhibition, hits give high values
Summary of the method: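 Read-out: growth inhibition versus vehicle controls. Strain: engineered yeast with a defined DNA repair or cell cycle defect, compound-treated.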

[12] = NCI Yeast Anticancer Drug Screen. Data for the sgs1 strain (AID 173);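 note: 0% = growth of vehicle-only control cultures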; details: S. cerevisiae sgs1 mutant, hits give high values
Summary of the method: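 Read-out: yeast growth inhibition relative to vehicle controls, following compound exposure of a strain with a defined DNA repair/cell cycle alteration.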

[13] = NCI Yeast Anticancer Drug Screen. Data for the mlh1 rad18 strain (AID 175); details: S. cerevisiae mlh1 rad18 strain growth inhibition, hits give high values
Summary of the method: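 Yeast w/ defined DNA-repair lesions; compound exposure; growth vs vehicle controls → % inhibition.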

[14] = NCI Yeast Anticancer Drug Screen. Data for the rad18 strain (AID 177); details: S. cerevisiae rad18 mutant growth inhibition, hits give high values
Summary of the method: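 Readout: growth inhibition vs vehicle controls. Cells: genetically altered yeast strain, DNA repair defect.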

[15] = NCI Yeast Anticancer Drug Screen. Data for the CLN2oe strain (AID 163);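 note: 0% = growth of vehicle-only control cultures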; details: S. cerevisiae CLN2oe strain, hits give high values
Summary of the method: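 Read-out: yeast growth inhibition, expressed relative to vehicle-only controls. The strain bears an engineered cell-cycle alteration.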

[16] = at 5.0 µM (retest, dose inferred, filed as 0.5)
[17] = at 50.0 µM (retest, dose inferred, filed as 5.0)

Measured: growth inhibition

O=C1C[C@H]2[C@H](c3ccc(Br)cc3)[C@H]3C(=O)c4ccccc4NC(=O)[C@@H]3[C@@]2(O)c2ccccc2N1
active: [4]; at 50.0 µM 96.8% | [5]; at 50.0 µM 97.8% | [7]; at 50.0 µM 96.4% | [8]; at 50.0 µM 97% | [9]; at 50.0 µM 72% | [13]; at 50.0 µM 97.8%
inactive: [1]; at 1.2 µM 5% | [1]; at 3.7 µM 7% | [1]; at 11.0 µM 8% | [1]; at 33.0 µM 38% | [1]; at 100.0 µM 33% | [2]; at 1.2 µM 6% | [2]; at 3.7 µM 10% | [2]; at 11.0 µM 11% | [2]; at 33.0 µM 14% | [2]; at 100.0 µM 16% | [3]; at 1.2 µM 5% | [3]; at 3.7 µM 11% | [3]; at 11.0 µM 12% | [3]; at 33.0 µM 45% | [3]; at 100.0 µM 36% | [4]; at 1.2 µM 3% | [4]; at 3.7 µM 6% | [4]; [16] -12% | [4]; at 11.0 µM 9% | [4]; at 33.0 µM 35% | [4]; [17] 14% | [4]; at 100.0 µM 35% | [5]; at 1.2 µM 9% | [5]; at 3.7 µM 11% | [5]; [16] 14% | [5]; at 11.0 µM 15% | [5]; at 33.0 µM 33% | [5]; [17] 19% | [5]; at 100.0 µM 33% | [6]; at 1.2 µM 6% | [6]; at 3.7 µM 9% | [6]; at 11.0 µM 16% | [6]; at 33.0 µM 32% | [6]; at 100.0 µM 27% | [7]; [16] -3% | [7]; [17] 2% | [8]; [16] -7% | [8]; [17] 27% | [9]; at 1.2 µM 3% | [9]; at 3.7 µM 7% | [9]; [16] 7% | [9]; at 11.0 µM 9% | [9]; at 33.0 µM 19% | [9]; [17] 56% | [9]; at 100.0 µM 23% | [10]; at 1.2 µM 6% | [10]; at 3.7 µM 11% | [10]; at 11.0 µM 15% | [10]; at 33.0 µM 28% | [10]; at 100.0 µM 30% | [11]; at 1.2 µM 6% | [11]; at 3.7 µM 12% | [11]; at 11.0 µM 14% | [11]; at 33.0 µM 32% | [11]; at 100.0 µM 29% | [12]; at 1.2 µM 8% | [12]; at 3.7 µM 17% | [12]; at 11.0 µM 26% | [12]; at 33.0 µM 44% | [12]; at 100.0 µM 39% | [13]; [16] 36% | [13]; [17] 54% | [14]; at 1.2 µM 6% | [14]; at 3.7 µM 16% | [14]; at 11.0 µM 29% | [14]; at 33.0 µM 52% | [14]; at 100.0 µM 46%

COc1ccc(N=c2cc(-c3ccccc3)oc3ccccc23)cc1
active: [7]; at 50.0 µM 87.1% | [9]; at 50.0 µM 95.5% | [13]; at 50.0 µM 76.2%
inactive: [1]; at 1.2 µM 1% | [1]; at 3.7 µM 2% | [1]; at 11.0 µM 1% | [1]; at 33.0 µM -1% | [1]; at 100.0 µM -3% | [2]; at 1.2 µM 0% | [2]; at 3.7 µM 1% | [2]; at 11.0 µM 2% | [2]; at 33.0 µM 1% | [2]; at 100.0 µM -6% | [3]; at 1.2 µM 0% | [3]; at 3.7 µM 1% | [3]; at 11.0 µM -2% | [3]; at 33.0 µM 13% | [3]; at 100.0 µM -6% | [4]; at 1.2 µM 0% | [4]; at 3.7 µM 0% | [4]; [16] 11% | [4]; at 11.0 µM 1% | [4]; at 33.0 µM 0% | [4]; [17] 3% | [4]; at 50.0 µM 57.5% | [4]; at 100.0 µM -4% | [5]; at 1.2 µM -3% | [5]; at 3.7 µM -2% | [5]; [16] -4% | [5]; at 11.0 µM -3% | [5]; at 33.0 µM -4% | [5]; [17] 6% | [5]; at 50.0 µM 27.6% | [5]; at 100.0 µM -7% | [6]; at 1.2 µM -3% | [6]; at 3.7 µM -3% | [6]; at 11.0 µM 0% | [6]; at 33.0 µM -2% | [6]; at 100.0 µM -5% | [7]; [16] 1% | [7]; [17] 17% | [15]; at 1.2 µM -6% | [15]; at 3.7 µM -1% | [15]; at 11.0 µM -6% | [15]; at 33.0 µM -8% | [15]; at 100.0 µM -10% | [8]; [16] -7% | [8]; [17] -1% | [8]; at 50.0 µM 3.85% | [9]; at 1.2 µM -3% | [9]; at 3.7 µM -6% | [9]; [16] -1% | [9]; at 11.0 µM -1% | [9]; at 33.0 µM -4% | [9]; [17] -85% | [9]; at 100.0 µM -1% | [10]; at 1.2 µM 0% | [10]; at 3.7 µM -2% | [10]; at 11.0 µM -1% | [10]; at 33.0 µM -3% | [10]; at 100.0 µM -6% | [12]; at 1.2 µM -1% | [12]; at 3.7 µM 1% | [12]; at 11.0 µM -2% | [12]; at 33.0 µM -3% | [12]; at 100.0 µM -4% | [13]; [16] -2% | [13]; [17] 26% | [14]; at 1.2 µM -2% | [14]; at 3.7 µM 0% | [14]; at 11.0 µM -1% | [14]; at 33.0 µM -6% | [14]; at 100.0 µM -8%

COc1cc(OC)c(CSCC(NC(=O)OCC2c3ccccc3-c3ccccc32)C(=O)O)c(OC)c1 (centres undefined)
inactive: [1]; at 1.2 µM 0% | [1]; at 3.7 µM 5% | [1]; at 11.0 µM 48% | [2]; at 1.2 µM 1% | [2]; at 3.7 µM 9% | [2]; at 11.0 µM 55% | [3]; at 1.2 µM -2% | [3]; at 3.7 µM 8% | [3]; at 11.0 µM 52% | [4]; at 1.2 µM -6% | [4]; at 3.7 µM -9% | [4]; [16] 15% | [4]; at 11.0 µM 43% | [5]; at 1.2 µM 2% | [5]; at 3.7 µM 11% | [5]; [16] 12% | [5]; at 11.0 µM 55% | [7]; [16] -4% | [15]; at 1.2 µM 0% | [15]; at 3.7 µM 13% | [15]; at 11.0 µM 68% | [8]; [16] 52% | [9]; at 1.2 µM 0% | [9]; at 3.7 µM 10% | [9]; [16] 3% | [9]; at 11.0 µM 61% | [10]; at 1.2 µM -1% | [10]; at 3.7 µM 6% | [10]; at 11.0 µM 58% | [11]; at 1.2 µM 3% | [11]; at 3.7 µM 9% | [11]; at 11.0 µM 62% | [12]; at 1.2 µM 1% | [12]; at 3.7 µM 9% | [12]; at 11.0 µM 45% | [13]; [16] 5% | [14]; at 1.2 µM 0% | [14]; at 3.7 µM 8% | [14]; at 11.0 µM 36%
active: [1]; at 33.0 µM 97% | [1]; at 100.0 µM 98% | [2]; at 33.0 µM 96% | [2]; at 100.0 µM 99% | [3]; at 33.0 µM 97% | [3]; at 100.0 µM 98% | [4]; at 33.0 µM 94% | [4]; [17] 99% | [4]; at 50.0 µM 98.6% | [4]; at 100.0 µM 98% | [5]; at 33.0 µM 96% | [5]; [17] 99% | [5]; at 50.0 µM 99.2% | [5]; at 100.0 µM 98% | [7]; [17] 98% | [7]; at 50.0 µM 99% | [15]; at 33.0 µM 99% | [15]; at 100.0 µM 98% | [8]; [17] 99% | [8]; at 50.0 µM 98.4% | [9]; at 33.0 µM 95% | [9]; [17] 99% | [9]; at 50.0 µM 99.2% | [9]; at 100.0 µM 98% | [10]; at 33.0 µM 98% | [10]; at 100.0 µM 98% | [11]; at 33.0 µM 97% | [11]; at 100.0 µM 98% | [12]; at 33.0 µM 95% | [12]; at 100.0 µM 98% | [13]; [17] 99% | [13]; at 50.0 µM 98.4% | [14]; at 33.0 µM 96% | [14]; at 100.0 µM 97%
